Screening data (PubChem BioAssay)
Rows were chosen to be rich in hits. Some 3.9% of all compounds tested hit in one or more screens of this group.
ALR H2O2 inh: human ALR oxidase inhibition via reduced H2O2. P55789. purified ALR, DTT oxidation, H2O2 HRP-luminol luminescence. inhibition, % (concentration not given with the values). actives 3.8% (n = 290,000). AID 485317;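 active means mean replicate inhibition above about 79%, with every replicate also reaching it, limit read from the data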
Target sequence (P55789 whole entry, looked up): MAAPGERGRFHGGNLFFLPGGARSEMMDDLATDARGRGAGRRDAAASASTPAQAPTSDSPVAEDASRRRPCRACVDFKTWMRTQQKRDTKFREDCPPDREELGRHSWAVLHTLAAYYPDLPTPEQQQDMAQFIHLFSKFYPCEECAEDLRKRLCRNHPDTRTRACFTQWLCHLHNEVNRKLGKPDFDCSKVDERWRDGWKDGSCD
NSD2 inh: inhibitors of human histone methyltransferase NSD2 | NSD2 peptide methylation, AlphaScreen, 120 min | inhibition, % at 12.5 µM | actives 0.54% (n = 310,000) | AID 743445; in the data active means inhibition above about 50%
SUMO Mot1 rescue: SUMOylation pathway inhibition by Mot1-301 growth rescue. AID 2716. growth rescue, % at 18.8 µM. S. cerevisiae Mot1-301 growth rescue, ATP luminescence, 38.5C; percent above DMSO median, 100 means doubled. actives 1% (n = 320,000);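 active means every valid replicate shows activation above 250% relative to neutral control wells; inactive means the rest, any valid replicate at or below 250%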;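 further: OY570 slx delta 5 strain wells were the positive control but not used for scaling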
CDK5 p35 inh: CDK5/p35 (human) kinase inhibition. actives 0.01% (n = 330,000). Recombinant CDK5/p35, ADP-Glo luminescence, 60 min. Q00535+Q15078. inhibition, % at 10 µM;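 active means highest replicate inhibition of at least 50% and at least 75% of replicates reaching 50%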;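 further: plate controls were DMSO neutral control for no effect and GW8510 at 10 µM for full effect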
Casp6 inh: caspase-6 (human) enzyme inhibition | P55212 | purified caspase-6, Z-VEID-R110 cleavage fluorescence | inhibition, % at 12.5 µM | actives 0.53% (n = 350,000);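 active means mean inhibition across replicates at least about 35%, with every replicate also reaching that limit, limit read from the data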;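 further: 0% = median of neutral control wells and 100% = no fluorescence left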
Target sequence (P55212 24-179 limits assumed): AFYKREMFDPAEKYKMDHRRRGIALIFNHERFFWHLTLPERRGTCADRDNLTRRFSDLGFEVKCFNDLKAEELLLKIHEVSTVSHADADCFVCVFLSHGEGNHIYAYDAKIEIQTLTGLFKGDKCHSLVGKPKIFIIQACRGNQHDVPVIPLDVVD
Target sequence (P55212 194-293 limits assumed): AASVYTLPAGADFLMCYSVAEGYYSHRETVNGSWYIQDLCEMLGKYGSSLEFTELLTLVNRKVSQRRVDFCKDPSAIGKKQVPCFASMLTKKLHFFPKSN
Glyco luc inh: N-linked glycosylation inhibition; actives 0.23% (n = 360,000); D54 ERlucT glycosylation luciferase reporter, 24 h; percent of 100 nM tunicamycin response; AID 588692; reporter increase, % at 12.5 µM;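 active means mean luciferase reporter signal, scaled so untreated is 0 and the glycosylation-blocking control 100, at or above a set limit in every replicate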;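 further: luciferase carries N-glycosylation sites so blocking glycosylation raises the light; 0% = median of neutral control wells and 100% = median of 100 nM tunicamycin wells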
Starred values were filed as active, the others as inactive; . = no result given.

SMILES	ALR H2O2 inh	NSD2 inh	SUMO Mot1 rescue	CDK5 p35 inh	Casp6 inh	Glyco luc inh
Cc1cc(C)n2nc(SCC(=O)N3CCN(c4ccccc4)CC3)nc2n1	98*	-3	-17	0	1	1
CCCCN(CC)CCNC(=O)c1cc2c(-c3ccc(Cl)cc3)nn(C)c2s1	-33	11	-6	6	1	18
O=C(C[C@H]1CC[C@@H]2[C@H](COC[C@@H](O)CN2Cc2ccc(F)cc2)O1)NCc1ccncn1	.	.	.	.	-1	.
N=C1/C(=C/c2ccc(Br)o2)C(=O)N=C2SC(CC(=O)N3CCCC3)=NN12	13	39	-4	0	0	1
CC(C)C1=Nc2cccc3cccc(c23)N1	.	0	-7	2	.	4
CN(C)S(=O)(=O)c1ccc(C(=O)N2CCN=C2SCc2cccnc2)cc1	99*	.	-4	1	.	0
C[C@H](CO)N1C[C@H](C)[C@@H](CN(C)Cc2ccc(C(=O)O)cc2)Oc2c(NC(=O)c3cnccn3)cccc2C1=O	.	.	.	.	-1	.
COc1ccc(-n2cccc2C=O)cc1OC	17	1	12	2	.	0
Cn1c(=O)c(-c2cccc(Cl)c2)c(O)c2ccccc21	-1	-1	16	3	5	1
c1ccc(CNC2=NCCCCC2)cc1	-4	-1	4	5	.	4
COc1ccc(S(=O)(=O)Nc2ccc3c(c2)C(=O)N([C@@H](C)CO)C[C@H](C)[C@H](CN(C)C(=O)NC2CCCCC2)OCCCC[C@H](C)O3)cc1	.	.	.	.	2	.
COC(=O)c1ccc(O)c(Sc2cc(C(=O)OC)ccc2O)c1	88*	-1	2	3	.	1
CC(=O)Nc1ccc(-c2csc(NNC(=O)c3ccc(C)cc3)n2)cc1	-13	1	-3	0	1	2
OC(CNc1ccnc2cc(Cl)ccc12)CNC1CCCCC1 (centres undefined)	.	37	.	1	-25	-8
Cc1[nH]c2ccccc2c1Cc1n[nH]c(=S)o1	96*	.	-11	-1	3	0
FC(F)c1nc2ccccc2[nH]1	6	-1	-8	0	2	1
Cc1cccc(-n2c(C)cc(/C=N/NC(=O)c3ccc(CN4CCOCC4)cc3)c2C)c1	99*	1	-23	-1	-2	-4
CC(C)(C)C(=O)NC1=NCCS1	100*	-2	-3	0	.	-1
CCOC(=O)c1ccc(N=Cc2nc(-c3ccccc3)oc2OC(C)=O)cc1	94*	-2	-23	2	.	0
C[C@@H]1CCCCO[C@@H](CN(C)S(=O)(=O)c2ccc(F)cc2)[C@H](C)CN([C@H](C)CO)C(=O)c2cc(NS(=O)(=O)c3cn(C)cn3)ccc2O1	.	.	.	.	-2	.
COCC(=O)N1CC2(C1)[C@@H](c1ccc(-c3ccccc3)cc1)[C@H](CO)N2C(=O)COC	.	.	.	.	0	.
CN(C)C(=O)C[C@@H]1CC[C@@H]2[C@@H](COc3ccc(NC(=O)C4CCCC4)cc3C(=O)N2C)O1	.	.	.	.	1	.
CN(C)c1ccc(/C=N/NC(=O)CNC(=O)/C=C/c2ccco2)cc1	91*	17	20	-1	2	3
COC(=O)c1ccc(OC(=O)CS(=O)c2ccccc2[N+](=O)[O-])cc1 (centres undefined)	-58	-4	2	-1	.	-2
CCCNC(=O)N[C@H]1CC[C@H](CC(=O)NC2CCC2)O[C@H]1CO	.	.	.	.	-2	.
SMILES	ALR H2O2 inh	NSD2 inh	SUMO Mot1 rescue	CDK5 p35 inh	Casp6 inh	Glyco luc inh
O=C(NCC[C@@H]1CC[C@@H](NC(=O)Nc2cc(F)ccc2F)[C@@H](CO)O1)Nc1ccc(Cl)cc1	.	.	.	.	-2	.
CC(=O)N1CCN(c2ccc(NCc3ccc(F)cc3)cc2)CC1	99*	.	-10	1	-4	5
O=C1C2C3C=CC(C2C(=O)N1c1nccs1)C1C(=O)N(c2nccs2)C(=O)C31 (centres undefined)	.	-3	194	-1	9	3
CCOc1ccccc1Nc1nnc(SCC(=O)Nc2cccc(S(=O)(=O)NC3=NCCCCC3)c2)s1	-5	2	677*	1	.	-1
COc1ccc(S(=O)(=O)Nc2c(C(=O)O)[nH]c3ccccc23)cc1	91*	0	0	-1	3	2
CCC(=O)Nc1ccc2c(c1)OC[C@@H](C)N(C(C)=O)C[C@@H](C)[C@@H](OC)CN(C)C2=O	.	.	.	.	4	.
COc1cc(/C=C/c2ccc(O)cc2)cc(OC)c1	80*	.	13	0	3	-2
CNC(=O)C[C@H]1CC[C@H]2[C@H](COc3ccc(NC(=O)c4ccc(F)cc4)cc3C(=O)N2C)O1	.	.	.	.	0	.
Cc1cccc(-n2c(C)n[nH]c2=S)c1	-5	-1	-2	-2	4	2
CCS(=O)(=O)Nc1ccc2c(c1)C(=O)N(C)[C@H]1CC[C@H](CC(=O)NCCCN3CCOCC3)O[C@H]1CO2	.	.	.	.	39*	.
O=C(NCC(c1ccco1)N1CCc2ccccc21)c1cccc([N+](=O)[O-])c1 (centres undefined)	58	7	42	-1	63*	2
O=C1NN(c2ccccc2)C(=O)/C1=C/c1coc2ccccc2c1=O	97*	8	4	-6	.	-1
C=CCN1C(c2ccccc2)=CS/C1=C(/C#N)c1nnc(N2CCOCC2)n1-c1ccccc1	99*	2	14	0	7	-2
COC(=O)c1cc(NC(=O)CSC2=NCCS2)cc(C(=O)OC)c1	98*	.	124	0	3	0
O=c1[nH]c(Cc2ccc(F)cc2)nc2scc(-c3ccc(F)cc3)c12	-6	-2	131	-1	-5	-3
CCN(CC)S(=O)(=O)c1ccc(N2CC(C(=O)NCc3ccc4c(c3)OCO4)CC2=O)cc1 (centres undefined)	0	-3	-8	1	-2	2
C[C@@H]1CCCCO[C@@H](CN(C)Cc2ccncc2)[C@@H](C)CN([C@@H](C)CO)C(=O)c2cc(NS(=O)(=O)c3ccccc3)ccc2O1	.	.	.	.	1	.
